Screening results: PubChem BioAssay, National Center for Advancing Translational Sciences (NCATS)
HP1b chromo inh = inhibitors of HP1-beta chromodomain binding to methylated histone tails | Potency, µM (doses to about 114 µM), for the others: top-dose activity change, negative = inhibition, actives largely listed as inhibitors | AID 540317 | AlphaScreen HP1-beta / biotin-H3K9me3 peptide binding | 390,000 tested, 0.56% active | P83916; note: nearly all actives have a fitted effect of over 70% in size
Target sequence (P83916 whole entry, looked up): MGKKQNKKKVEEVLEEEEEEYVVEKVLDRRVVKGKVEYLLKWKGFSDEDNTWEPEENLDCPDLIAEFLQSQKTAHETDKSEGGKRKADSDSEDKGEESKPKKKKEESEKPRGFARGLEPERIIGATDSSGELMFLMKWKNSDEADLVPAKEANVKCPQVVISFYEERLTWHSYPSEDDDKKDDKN
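Compound inhibition of the preformed complex between 50 nM HP1-beta and 50 nM biotinylated H3K9me3 peptide was read by AlphaScreen. Buffer was PBS pH 7.4 with 0.01% Tween-20. Incubations ran 30 min at room temperature, with 10 ug/mL donor/acceptor beads.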
BAZ2B inh = blocks human BAZ2B; AlphaScreen BAZ2B-H3K14Ac peptide displacement; Q9UIF8; Potency, µM (top dose mostly 114 µM), without a hit: at the highest dose activity change, negative = inhibition, most hits filed as inhibitors; AID 504333; 360,000 tested, 4.4% active; note: % is set by controls: 0 for no effect and ±100 for the full control effect; nearly all actives have a fitted effect of over 60% in size
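Compounds, titrated to a top concentration of 110 uM, were incubated 30 min at room temperature with preformed BAZ2B/acetyl-K14 H3 peptide complex (50 nM each). Proximity signal was measured by AlphaScreen after 20 min with beads.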
JMJD2A Tudor = blocks the human JMJD2A Tudor domain | AlphaScreen JMJD2A-Tudor / H3K4me3 peptide binding | 390,000 tested, 4.4% active | Potency, µM (titrated, usually from 114 µM), without a hit: at the highest dose activity change, negative = inhibition, most hits filed as inhibitors; note: % is set by controls: 0 for no effect and ±100 for the full control effect; nearly all actives have a fitted effect of over 50% in size
G9a block = inhibitors of human histone lysine methyltransferase G9a; AID 504332; 350,000 tested, 8.8% active; Potency, µM (top dose mostly 102 µM), for the others: at the top dose activity, negative = inhibition, usual class: inhibitors; Q96KQ7; G9a H3K9 monomethylation, AlphaScreen, 2 h; note: % is set by controls: 0 for no effect and ±100 for the full control effect; nearly all actives have a fitted effect of over 75% in size
Target sequence (Q96KQ7 913-1193 limits assumed): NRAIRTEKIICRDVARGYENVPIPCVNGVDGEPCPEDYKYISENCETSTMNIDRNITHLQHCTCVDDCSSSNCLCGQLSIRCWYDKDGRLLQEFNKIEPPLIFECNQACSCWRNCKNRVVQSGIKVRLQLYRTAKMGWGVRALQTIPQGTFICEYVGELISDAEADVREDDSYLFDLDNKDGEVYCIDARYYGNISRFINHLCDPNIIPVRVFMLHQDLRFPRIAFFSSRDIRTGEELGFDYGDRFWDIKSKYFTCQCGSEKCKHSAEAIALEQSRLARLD
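Step 1: enzyme (final 20 nM) with compound, 15 min RT. Step 2: substrate peptide 500 nM and SAM 20 uM, 2 h RT. Step 3: anti-H3K9me1 antibody and AlphaScreen beads, 10 min, then plate read.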
PLK1 PBD block = inhibitors of human PLK1 polo-box domain binding | 360,000 tested, 2.8% active | Potency, µM, for the others: max response, negative = inhibition, usual class: inhibitors | Plk1 PBD binding of FITC phosphopeptide, fluorescence polarization | P53350; note: series mostly up to about 57 µM; % is set by controls: 0 for no effect and ±100 for the full control effect; nearly all actives have a fitted effect of over 65% in size
VDR inh = blocks the human vitamin D receptor | Potency, µM, for inactives: max response, negative = inhibition, usual class: inhibitors | P11473 | VDR-SRC2-3 peptide fluorescence polarization, 2 h | 400,000 tested, 0.93% active; note: % is set by controls: 0 for no effect and ±100 for the full control effect
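Two reagent solutions held at 4 deg C in the dark were dispensed, compounds pinned at 23 nl, and the mixture incubated 2 h at room temperature. Read-out: fluorescence polarization of VDR–SRC2-3 peptide binding.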
Starred values were filed as active, the others as inactive; ? = inconclusive; . = no result given; [ ] = remark or other dose. Sampled rows, rich in hits. Any-hit rate of the full collection: about 11%. Calls come from the whole dose curve; as a rule, active = well fitted curve in the direction sought with a large enough effect; inconclusive = small, poorly fitted or top-dose-only effect, or another doubt; inactive = no such curve, though single readings can be large; an effect the other way counts as inactive or inconclusive. Potency is the fitted concentration of half-maximal effect.

SMILES	HP1b chromo inh	BAZ2B inh	JMJD2A Tudor	G9a block	PLK1 PBD block	VDR inh
N#Cc1cc(Sc2ccccn2)c(Sc2ccccn2)cc1C#N	14%	2%	-18%	32µM*	?	15%
CC(=O)Nc1ccc(S(=O)(=O)NCCC(=O)OCC(=O)N2CCN(C(=O)c3ccco3)CC2)cc1	7%	50µM*	-29%	.	-9%	-29%
CN(C)CCN1CCN(C2CN(Cc3ccccc3)S(=O)(=O)C2)CC1 (stereo not drawn)	.	.	.	.	10%	.
COc1ccc(CNc2nc(-c3ccco3)nn2S(=O)(=O)c2ccc(Cl)cc2)cc1OC	-5%	?	?	?	.	4%
Cn1cccc1Cc1nnc(SCC(N)=O)n1-c1ccc(F)cc1	41%	-6%	-13%	89µM*	-12%	-15%
COc1cccc(C(=O)NCC(=O)OCc2ccc(F)cc2Cl)c1	54%	1%	14%	-5%[59 µM]	3%	5%
O=c1[nH]c(-c2ccccc2)c(-c2ccccc2)o1	22%	-30%	-18%	45µM*	-16%	0%
CCC(CO)Oc1cc(NCc2ccc(C(C)(C)C)cc2)c2ncn(C(C)C)c2c1 (stereo not drawn)	-17%	.	25µM*	.	-16%	-6%
Cc1cc(C(=O)O)ccc1-c1ccc(/C=C2\NC(=O)N(Cc3ccc(F)cc3)C2=O)o1	11%[57 µM]	40µM*	?	28µM*	?	-5%
COc1cc(/C=C/c2[nH]c(=O)[nH]c(=O)c2[N+](=O)[O-])cc(OC)c1O	20%	-25%	-12%	9%	-2%	?
O=C(COC(=O)c1cc(-c2cccs2)nn1-c1ccccc1)Nc1ccc(Cl)c([N+](=O)[O-])c1	11%	1%	-18%	40µM*	4%	-5%
Cc1ccccc1NC(=O)CSc1nnc(Cc2ccccc2)c(=O)n1N	16%	20%	1%	-7%	-3%	-1%
COc1cccc(CSc2nc3n(n2)C(c2ccc(C(=O)O)cc2)C(C(=O)Nc2ccccc2)=C(C)N3)c1 (stereo not drawn)	25%	-15%	-29%	-3%[59 µM]	.	8%
CN(CCOC(=O)c1ccccc1)Cc1ccccc1	43%	2%	1%	7%[59 µM]	0%	0%
O=C(OCc1ccccc1)/C(=C(\O)c1ccccc1Br)c1ccc(-c2ccccc2)cn1	80%	56µM*	-8%	-4%[2.33 µM]	1%	-21%
CCOc1ccc(N=Nc2cc(C(C)C)ccc2O)cc1	14µM*	5.6µM*	18µM*	20µM*	-2%	-9%
COc1ccc(C(=O)N/N=C/c2ccccn2)cc1OC	7%	?	?	3%	1%	-5%
COc1ccc(OCC2c3cc(OC)c(OC)cc3CCN2C(=O)COc2ccc(Cl)cc2Cl)cc1 (stereo not drawn)	7%	-24%	-36%	-32%[59 µM]	.	0%
CN(C(=O)CSc1nc2ccccc2[nH]1)C1CCS(=O)(=O)C1 (stereo not drawn)	20%	12%	7%	?	0%	-9%
CCc1cc(/C(Cc2ccc3ccccc3n2)=N\O)c(O)cc1O	-8%	?	?	-34%	-9%	-4%
COc1ccc2cc(C(=O)NCc3ccco3)c(=O)oc2c1	17%	0%	-4%	-29%[59 µM]	-12%	-3%
CCOc1ccc(/C=C2/SC(=S)N(n3c(C)ccc3C)C2=O)cc1	14µM*	11µM*	22µM*	10µM*	-6%	-6%
O=C(NCCCn1ccnc1)C(=O)NCC1OCCCN1S(=O)(=O)c1ccc(F)cc1 (stereo not drawn)	15%	50µM*	-33%	-4%	-9%	-19%
CCOc1cc(CNc2ccc(OC)cc2)cc(Br)c1OCC(=O)NC(C)(C)C	?	18µM*	22µM*	?	0%	-9%
Cc1ccc(C)c(NC(=O)CSc2n[nH]c(-c3ccccn3)n2)c1	15%	4.5µM*	1.3µM*	61%	4%	8%
SMILES	HP1b chromo inh	BAZ2B inh	JMJD2A Tudor	G9a block	PLK1 PBD block	VDR inh
Cn1nnnc1Sc1ncnc2scc(-c3ccccc3C#N)c12	.	.	-14%	.	.	.
Clc1ccccc1/C=N/N1CCN(Cc2ccccc2)CC1	-28%	45µM*	56µM*	24%[0.501 µM]	-4%	12%
O=C(Nc1cccc(S(=O)(=O)N2CCOCC2)c1)c1ccc(Cl)c([N+](=O)[O-])c1	-1%	-25%	-17%	-12%	-11%	7%
COCCN=C1NN=C(c2cc(C)n(CC3CCCO3)c2C)CS1 (stereo not drawn)	-20%	-15%	-33%	?	?	-18%
CCCCc1ccc(C2C(C#N)=C(N)SC(N)=C2C#N)s1	.	50µM*	.	?	.	.
CCOc1ccc(NC(=O)c2c(C)nn(-c3ccc(F)cc3)c2-n2cccc2)cc1	17%	-6%	-8%	?	.	-5%
COCC(C)NC(=O)NC1(C(F)(F)F)Oc2ccc(Cl)cc2O1 (stereo not drawn)	3%	12%	-15%[57.1 µM]	35µM*	-12%	15%
COc1ccccc1-c1nc2ccc(Cl)cc2c(=O)n1O	36%	-27%	-8%	3%	-2%	-8%
Cn1cccc1Cc1nnc(SCC(=O)NC2CCCCC2)n1-c1ccc(F)cc1	14%	0%	-34%	?	-6%	-18%
COc1cc(NC(=O)Cn2nnc(-c3ccc(C(F)(F)F)cc3)n2)c(C(=O)O)cc1OC	41%	-6%	-23%	-14%[59 µM]	.	-3%
Cc1cc(C)n2nc(C(=O)NCc3ccccc3)cc2n1	?	22%	-22%	?	21µM*	?
O=C(COC(=O)c1ccccc1)Nc1ncc([N+](=O)[O-])s1	?	.	20µM*	.	21µM*	-25%
NC(=O)c1ccsc1NC(=O)CCS(=O)(=O)c1ccccc1	25%	-21%	-11%	5%[12.7 µM]	-7%	-4%
O=C(O)COc1ccc(/C=C2\SC(=Nc3ccccc3)N(c3ccccc3)C2=O)cc1	14%	-19%	-26%	-30%	-4%	-2%
COc1cccc(CN(C)C(=S)Nc2ccc(C)c(C)c2)c1	13%	-24%	-15%	15%[59 µM]	-2%	-2%
c1coc(-c2nc3nc4ccccc4nc3n2CC2CCCO2)c1 (stereo not drawn)	33%	0%	-10%	50µM*	-3%	-3%
COc1ccc(CCNCC(=O)Nc2ccc(OC(F)F)cc2)cc1	9%	1%	5%	6%	0%	-11%
CC(=O)N1c2ccc(S(=O)(=O)NCCC(=O)Nc3ccc(Cl)cc3)cc2CC1C (stereo not drawn)	.	.	.	.	1%	.
CCOC(=O)c1ccc(N2C(=O)c3n[nH]c(-c4ccco4)c3C2c2ccc(O)c(OC)c2)cc1 (stereo not drawn)	?	.	?	22µM*	.	-15%
CC(C)Nc1nnc(SCC(=O)Nc2ccc(F)cc2)s1	11%	3%	-6%	40µM*	-14%	1%
CC1Cc2c([nH]c3ccccc23)C2c3ccccc3CN12 (stereo not drawn)	-7%	4%	?	25µM*	-7%	-3%
CC(C)(C)c1ccc(OCC(=O)OCCNC(=O)c2cccnc2)cc1	36%	5%	-23%	50µM*	1%	1%
Cc1cccc(N2CC(C(=O)Nc3nnc(SCCC4OCCO4)s3)CC2=O)c1 (stereo not drawn)	-8%	-25%	?	22µM*	?	-15%
